The values below come from the antibiotic and cytotoxicity screens of Wong et al. (2023).

About 3,300 (8.5%) of roughly 39,000 compounds were called active. The list comes from a sample in which actives are over-represented; it also holds similar structures and randomly drawn compounds.

In the assay the test system is HepG2. Kind of assay: cytotoxicity call (relative viability < 0.9). As to conditions: 10 µM.
`C=CCN1C(=O)[C@@]2(O[C@@H](CCO)[C@H]([Si](C)(C)c3ccc(OC)cc3)[C@H]2C)c2cc(NC(=O)[C@H](C)O)ccc21`: the cytotoxicity call is “inactive”. With `CO[C@H]1CN(C)C(=O)c2cc(NC(=O)Nc3ccccc3)ccc2OC[C@H](C)N(C(=O)CN(C)C)C[C@H]1C` the entry was “inactive”; with `NC1CCC(N[C@@H]2C[C@H]2c2ccccc2)CC1` (stereo partly drawn), “inactive”; with `Cc1ccc(S(=O)(=O)Nc2cccc3c2O[C@H](CN(C)S(=O)(=O)c2cccs2)[C@H](C)CN([C@H](C)CO)C3=O)cc1`, “inactive”. `Cc1ccc(-c2csc(-c3ccc(CN)cc3)n2)cc1`: the cytotoxicity call is “inactive”.

For the compound `Cc1noc(C)c1NC(=O)Nc1ccc2c(c1)C(=O)N([C@H](C)CO)C[C@H](C)[C@H](CN(C)Cc1ccc(-c3ccccc3)cc1)O2`, the cytotoxicity call is “inactive”. In the case of `C[C@H](CO)N1C[C@H](C)[C@H](CN(C)C(=O)CN(C)C)Oc2cc(C#CCN(C)C)ccc2S1(=O)=O`, the cytotoxicity call is “inactive”.

As for `C[C@@H]1CN([C@@H](C)CO)C(=O)c2cc(NC(=O)Cc3ccccc3)ccc2O[C@@H](C)CCCCO[C@@H]1CN(C)C(=O)Nc1cccc2ccccc12`, the cytotoxicity call is “active”. On to `CO[C@H]1CN(C)C(=O)c2cc(NS(C)(=O)=O)ccc2OC[C@@H](C)N(C(=O)CN(C)C)C[C@@H]1C`, for which the cytotoxicity call was “inactive”. Take `C[C@H](CO)N1C[C@H](C)[C@H](CN(C)Cc2ccc(F)cc2)Oc2cc(C#CCN(C)C)ccc2S1(=O)=O`: the cytotoxicity call is “active”. With `CC1(C)CC(=O)c2c(C(F)(F)F)nn(-c3ccc(C(N)=O)c(N[C@H]4CC[C@H](OC(=O)CN)CC4)c3)c2C1` the entry was “active”. For `C[C@@H]1CN([C@@H](C)CO)C(=O)c2cc(NC(=O)Cn3cnnn3)ccc2O[C@@H]1CN(C)C(=O)Nc1ccccc1`, the cytotoxicity call is “inactive”.

`C[C@@H]1CCCCO[C@@H](CN(C)CC2CCCCC2)[C@H](C)CN([C@H](C)CO)C(=O)c2cc(NC(=O)c3ccccc3)ccc2O1`: the cytotoxicity call is “inactive”. With `Cc1noc(C)c1S(=O)(=O)Nc1ccc2c(c1)C(=O)N([C@@H](C)CO)C[C@@H](C)[C@H](CN(C)S(C)(=O)=O)OCCCC[C@@H](C)O2` the entry was “inactive”. On to `Cc1ccc(S(=O)(=O)N(C)C[C@H]2Oc3ccc(NS(=O)(=O)c4cn(C)cn4)cc3CC(=O)N([C@@H](C)CO)C[C@H]2C)cc1`, for which the cytotoxicity call was “inactive”. With `C[C@@H]1CN([C@H](C)CO)C(=O)c2cc(NC(=O)C3CCCCC3)ccc2O[C@@H](C)CCCCO[C@H]1CN(C)C(=O)Nc1cccc2ccccc12` the entry was “inactive”; with `O=C(C[C@H]1CC[C@H]2[C@@H](COC[C@H](O)CN2S(=O)(=O)c2cccc(Cl)c2)O1)N1CCOCC1`, “inactive”; with `C[C@H]1CN([C@@H](C)CO)C(=O)Cc2cc(NC(=O)CCC(F)(F)F)ccc2O[C@@H]1CN(C)Cc1ccc(Cl)c(Cl)c1`, “inactive”. For `CC(C)NC(=O)N[C@H]1CC[C@H](CCN)O[C@H]1CO`, the cytotoxicity call was “inactive”. In the case of `O=C1[N-]C(=O)C(c2ccccc2)(c2ccccc2)N1.[Na+]` it was “inactive”; in that of `C[C@@H]1CCCCO[C@@H](CN(C)Cc2ccc3c(c2)OCO3)[C@H](C)CN([C@H](C)CO)C(=O)c2cc(NS(=O)(=O)c3ccccc3)ccc2O1`, “active”; in that of `CO[C@@H]1CN(C)C(=O)c2cc(NC(=O)C3CCOCC3)ccc2OC[C@H](C)N(Cc2cccnc2)C[C@H]1C`, “inactive”. With `C[C@@H]1CN([C@@H](C)CO)C(=O)c2c(c3ccccc3n2C)-c2ccccc2CO[C@@H]1CN(C)C(=O)N[C@H](C)c1ccccc1` the entry was “inactive”; with `COc1ccc(CN(C)C[C@@H]2OCCCC[C@H](C)Oc3ccc(NC(=O)Nc4ccc5c(c4)OCO5)cc3C(=O)N([C@H](C)CO)C[C@H]2C)cc1`, “inactive”; with `C[C@@H]1CN([C@@H](C)CO)C(=O)Cc2cc(NC(=O)Cn3cnnn3)ccc2O[C@@H]1CN(C)Cc1ccc(-c2ccccc2)cc1`, “inactive”. In the case of `COc1ccc(CN(C)C[C@H]2Oc3ccc(NC(=O)Nc4ccc(C(F)(F)F)cc4)cc3CC(=O)N([C@H](C)CO)C[C@H]2C)cc1` it was “active”; in that of `C[C@@H]1CN([C@H](C)CO)C(=O)Cc2cc(NC(=O)CCC(F)(F)F)ccc2O[C@H]1CN(C)S(=O)(=O)c1cccs1`, “inactive”. `Cc1noc(C)c1NC(=O)N(C)C[C@@H]1Oc2ccc(NC(=O)c3ccncc3)cc2C(=O)N([C@@H](C)CO)C[C@H]1C`: the cytotoxicity call is “inactive”. As to `C[C@@H]1CCCCO[C@@H](CN(C)C(=O)Nc2cccc3ccccc23)[C@H](C)CN([C@H](C)CO)C(=O)c2cc(NC(=O)CCC(F)(F)F)ccc2O1`, the cytotoxicity call was “inactive”. Turning to `C[C@@H]1CCCCO[C@H](CN(C)C(=O)Nc2ccc(C(F)(F)F)cc2)[C@H](C)CN([C@@H](C)CO)C(=O)c2cc(NS(=O)(=O)c3ccccc3)ccc2O1`, the cytotoxicity call is “active”. On to `C[C@H](CO)N1C[C@H](C)[C@H](CN(C)Cc2ccc3c(c2)OCO3)OCCCC[C@H](C)Oc2ccc(NC(=O)NC3CCCCC3)cc2C1=O`, for which the cytotoxicity call is “active”. Take `CS(=O)(=O)Nc1ccc2c(c1)C(=O)NC2=O`: the cytotoxicity call was “inactive”. With `COc1ccc(S(=O)(=O)Nc2ccc3c(c2)C(=O)N([C@H](C)CO)C[C@H](C)[C@H](CN(C)C(=O)Nc2ccc(F)cc2)OCCCC[C@@H](C)O3)cc1` the entry was “inactive”. As for `C[C@H](CO)N1C[C@H](C)[C@@H](CN(C)Cc2ccc(Oc3ccccc3)cc2)Oc2c(NC(=O)C3CC3)cccc2C1=O`, the cytotoxicity call was “inactive”.

As for `Cc1ccc(S(=O)(=O)N(C)C[C@H]2Oc3ccc(NC(=O)C4CC4)cc3CC(=O)N([C@@H](C)CO)C[C@@H]2C)cc1`, the cytotoxicity call was “inactive”. For the compound `CCS(=O)(=O)N1C[C@]2(CN(C2)C(=O)CN2CCOCC2)c2c(n(c3cc(ccc23)OC)C)[C@H]1CO`, the cytotoxicity call is “inactive”. In the case of `COc1ccc(S(=O)(=O)N[C@@H]2C=C[C@@H](CC(=O)N3CCN(c4ccccc4)CC3)O[C@H]2CO)cc1`, the cytotoxicity call was “inactive”. In the case of `COc1ccc(NC(=O)Nc2ccc3c(c2)C(=O)N([C@H](C)CO)C[C@H](C)[C@@H](CN(C)S(=O)(=O)c2ccc(C)cc2)OCCCC[C@@H](C)O3)cc1` it was “inactive”; in that of `C[C@H]1CN([C@@H](C)CO)C(=O)c2cc(NS(=O)(=O)c3cn(C)cn3)ccc2O[C@H]1CN(C)C(=O)Nc1ccc2c(c1)OCO2`, “inactive”; in that of `C[C@H](CO)N1C[C@H](C)[C@H](CN(C)Cc2ccc3c(c2)OCO3)OCCCC[C@H](C)Oc2ccc(NC(=O)Nc3ccccc3)cc2C1=O`, “active”. Regarding `C[C@@H]1CCCCO[C@H](CN(C)Cc2ccc(C(F)(F)F)cc2)[C@@H](C)CN([C@@H](C)CO)C(=O)c2cc(N(C)C)ccc2O1`, the cytotoxicity call is “inactive”.

With `C[C@@H]1CCCCO[C@H](CN(C)CC2CCCCC2)[C@H](C)CN([C@H](C)CO)C(=O)c2cc(NS(=O)(=O)c3cccs3)ccc2O1`, the cytotoxicity call was “inactive”.

For `C[C@@H](O)C#Cc1cnc2c(c1)C(=O)N([C@@H](C)CO)C[C@H](C)[C@@H](CN(C)C(=O)CN1CCOCC1)O2`, the cytotoxicity call is “inactive”.
